Drawing on the supplement of paper PMC11537057, this text covers HSV-1 infection for 75 compounds.

Where a name gives a salt, the structure may show the parent alone. In all, about 1,700 compounds went through this assay and about 15 (0.9%) showed activity.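 The calls were made as follows: active = infection cut by 80% or more with cell growth above 90% in both runs; inactive = the rest.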 For the sample, actives were picked, then their nearest neighbours and some compounds at random.

In the assay the test system is HSV-1 strain 17 YFP-ICP4 in A549. The assay can be described thus: HSV-1 infection relative to DMSO (ICP4-YFP per H2B-RFP signal); higher = more viral infection (less antiviral activity), active = hit call of the paper. The settings on record: 10 µM; 48 h; MOI: 0.1. The protocol:
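Selleck FDA-approved library (L1300) screened in duplicate at 10 µM on A549 H2B-mRuby cells in 384-well plates, infected with HSV-1 strain 17 YFP-ICP4 at MOI 0.1 one hour before drug addition. Imaged after 2 days at 37°C. Cell growth (H2B-RFP) and infection (ICP4-YFP) are expressed as % of DMSO-treated wells. Hits: growth >90% and infection <20% of DMSO.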
In the case of `CC(C)C(Br)C(=O)NC(N)=O` (stereo not given) [Bromisoval], the HSV-1 infection is 117% (inactive).
The result for `N#Cc1ccc(Oc2ccc3c(c2)COB3O)cc1` [Crisaborole (AN2728)] reads 95.1% (inactive); that for `CNC(C)Cc1ccccc1OC` (stereo not given) [Methoxyphenamine Hydrochloride], 110% (inactive).
The result for `Nc1nc(CC(=O)Nc2ccc(CCNC[C@H](O)c3ccccc3)cc2)cs1` [Mirabegron] reads 104% (inactive).
The result for `O=C(O)CCn1c2c(c3ccccc31)C[C@H](NS(=O)(=O)c1ccc(F)cc1)CC2` [Ramatroban] reads 96.2% (inactive).
Take `O=C(NC[C@H](O)CO)c1ccncc1Nc1ccc(I)cc1F`: the HSV-1 infection is 34.8% (inactive).
The figure for `CC[C@H](C)[C@@H]1NC(=O)[C@H](Cc2ccc(O)cc2)NC(=O)[C@@H](N)CSSC[C@@H](C(=O)N2CCC[C@H]2C(=O)N[C@@H](CC(C)C)C(=O)NCC(N)=O)NC(=O)[C@H](CC(N)=O)NC(=O)[C@H](CCC(N)=O)NC1=O` [Oxytocin (Syntocinon)] is 82.7% (inactive); for `CCS(=O)(=O)N1CCN(c2ccc(Nc3ncc(C(N)=O)c(NC4CC4)n3)cc2)CC1` it is 25.3% (inactive); for `CC(C)C[C@H](NC(=O)CNC(=O)[C@H](Cc1ccc(O)cc1)NC(=O)[C@H](CO)NC(=O)[C@H](Cc1c[nH]c2ccccc12)NC(=O)[C@H](Cc1cnc[nH]1)NC(=O)[C@@H]1CCC(=O)N1)C(=O)N[C@@H](CCCNC(=N)N)C(=O)N1CCC[C@H]1C(=O)NCC(N)=O` [Gonadorelin Acetate] it is 117% (inactive).
The figure for `NCC(=O)O` [Glycine] is 95.8% (inactive); for `CCCN(CCc1cccs1)[C@H]1CCc2c(O)cccc2C1` [Rotigotine] it is 27.9% (inactive).
The figure for `CCCCCCCN(CC)CCCC(O)c1ccc(NS(C)(=O)=O)cc1` (stereo not given) [Ibutilide Fumarate] is 84.3% (inactive); for `O.O.O.O=C([O-])C1[O][Sb]2[O]C(=O)C([O]2)C(C(=O)[O-])[O][Sb]2[O]C(=O)C1[O]2.[K+].[K+]` (stereo not given) [Antimonyl potassium tartrate trihydrate] it is 80.2% (inactive); for `COC(=O)C1=C(C#N)NC(C)=C(C(=O)OC(C)C)C1c1cccc([N+](=O)[O-])c1` (stereo not given) [Nilvadipine] it is 95.1% (inactive).
`Cc1onc(-c2c(F)cccc2Cl)c1C(=O)N[C@@H]1C(=O)N2[C@@H]1SC(C)(C)[C@@H]2C(=O)O` [Flucloxacillin sodium]: the HSV-1 infection was 114% (inactive).
The figure for `O=C(Nc1cccc2c(=O)cc(-c3nnn[nH]3)oc12)c1ccc(OCCCCc2ccccc2)cc1` [Pranlukast] is 79.1% (inactive); for `OB1OCc2cc(F)ccc21` [Tavaborole (AN-2690)] it is 115% (inactive); for `CCOc1cc(N)c(Cl)cc1C(=O)NCC1CN(Cc2ccc(F)cc2)CCO1` (stereo not given) [Mosapride] it is 97.6% (inactive).
The result for `CCOc1cc(N)c(Cl)cc1C(=O)NCC1CN(Cc2ccc(F)cc2)CCO1` (stereo not given) [Mosapride Citrate] reads 96.7% (inactive); that for `C[N+]1(C)[C@@H]2C[C@@H](OC(=O)C(O)(c3cccs3)c3cccs3)C[C@H]1[C@@H]1O[C@@H]12` [Tiotropium Bromide hydrate], 100% (inactive).
The result for `CCOCCn1c(C2CCN(CCc3ccc(C(C)(C)C(=O)O)cc3)CC2)nc2ccccc21` [Bilastine] reads 107% (inactive).
On to `CC1(C)S[C@@H]2[C@H](NC(=O)Cc3ccccc3)C(=O)N2[C@H]1C(=O)O.CCN(CC)CCOC(=O)c1ccc(N)cc1` [Penicillin G Procaine], for which the HSV-1 infection was 120% (inactive).
Consider `Cc1cncc(CN2CCC(=C3c4ccc(Cl)cc4CCc4cccnc43)CC2)c1` [Rupatadine Fumarate], for which the HSV-1 infection was 108% (inactive).
The figure for `CO[C@H]1O[C@H](COS(=O)(=O)O)[C@@H](O[C@@H]2O[C@@H](C(=O)O)[C@@H](O[C@H]3O[C@H](COS(=O)(=O)O)[C@@H](O[C@@H]4O[C@H](C(=O)O)[C@@H](O[C@H]5O[C@H](COS(=O)(=O)O)[C@@H](O)[C@H](O)[C@H]5NS(=O)(=O)O)[C@H](O)[C@H]4O)[C@H](OS(=O)(=O)O)[C@H]3NS(=O)(=O)O)[C@H](O)[C@H]2OS(=O)(=O)O)[C@H](O)[C@H]1NS(=O)(=O)O` [Fondaparinux Sodium] is 104% (inactive); for `O=c1c(-n2ccnn2)c[nH]n1-c1cc(N2CCOCC2)ncn1` [Molidustat (BAY 85-3934)] it is 81.4% (inactive); for `CC(C)OC(=O)[C@H](C)N[P@](=O)(CO[C@H](C)Cn1cnc2c(N)ncnc21)Oc1ccccc1` [Tenofovir Alafenamide (GS-7340)] it is 2.77% (active).
On to `CC(C)OC(=O)[C@H](C)N[P@](=O)(OC[C@H]1O[C@@H](n2ccc(=O)[nH]c2=O)[C@](C)(F)[C@@H]1O)Oc1ccccc1` [Sofosbuvir (PSI-7977, GS-7977)], for which the HSV-1 infection was 105% (inactive).
The result for `CC(C)OC(=O)OCOP(=O)(CO[C@H](C)Cn1cnc2c(N)ncnc21)OCOC(=O)OC(C)C` [Tenofovir Disoproxil Fumarate] reads 86.9% (inactive); that for `CCN(C(=O)c1c(O)c2c(Cl)cccc2n(C)c1=O)c1ccccc1` [Laquinimod], 117% (inactive).
The figure for `CC(=O)Nc1cccc(-n2c(=O)n(C3CC3)c(=O)c3c(Nc4ccc(I)cc4F)n(C)c(=O)c(C)c32)c1` is 43.8% (inactive); for `Cc1ccccc1C(=O)Nc1ccc(C(=O)N2CCCC(O)c3cc(Cl)ccc32)c(C)c1` (stereo not given) [Tolvaptan] it is 68% (inactive); for `Cc1[nH]c2ccccc2c1CCNCc1ccc(/C=C/C(=O)NO)cc1` [Panobinostat (LBH589)] it is 34.1% (inactive).
The result for `CC(C)C[C@H](NC(=O)[C@@H](NC(=O)c1cccc(-c2ccccc2)n1)[C@@H](C)O)B(O)O` reads 106% (inactive).
On to `CN(C(=O)c1ccc(F)cc1C(F)(F)F)C1CCN(c2nnc(-c3ccnn3C)c3ccccc23)CC1`, for which the HSV-1 infection is 113% (inactive).
As for `O=c1[nH]c(=O)n([C@H]2C[C@H](O)[C@@H](CO)O2)cc1C(F)(F)F` [Trifluridine], the HSV-1 infection was 20.6% (inactive).
The result for `Cc1cn([C@@H]2C[C@@H](O)[C@H](CO)O2)c(=O)[nH]c1=O` [Telbivudine] reads 139% (inactive); that for `Cc1cn([C@H]2C[C@H](N=[N+]=[N-])[C@@H](CO)O2)c(=O)[nH]c1=O` [Zidovudine], 89.6% (inactive); that for `O=c1[nH]c(=O)n([C@H]2C[C@H](O)[C@@H](CO)O2)cc1/C=C/Br` [Brivudine], 2.36% (active).
In the case of `O=c1[nH]c(=O)n([C@H]2C[C@H](O)[C@@H](CO)O2)cc1I` [Idoxuridine], the HSV-1 infection is 2.44% (active).
The result for `Cc1cn([C@H]2O[C@@H](CO)[C@H](O)[C@H]2F)c(=O)[nH]c1=O` [Clevudine] reads 114% (inactive).
Regarding `CCNC1(C(N)=O)CCN(c2ncnc3c2nc(-c2ccccc2Cl)n3-c2ccc(Cl)cc2)CC1`, the HSV-1 infection is 105% (inactive).
The result for `O=C1C(CC[S+]([O-])c2ccccc2)C(=O)N(c2ccccc2)N1c1ccccc1` (racemic) [(+/-)-Sulfinpyrazone] reads 111% (inactive).
The result for `C=CN1CCCC1=O.II` [Povidone iodine] reads 108% (inactive); that for `CCCCCOc1ccccc1/C(=C\SC)n1ccnc1` [Neticonazole Hydrochloride], 61.4% (inactive).
The result for `CC(C)(C)C#Cc1cc(N(C(=O)[C@H]2CC[C@H](C)CC2)[C@H]2CC[C@H](O)CC2)c(C(=O)O)s1` [Lomibuvir (VX-222, VCH-222)] reads 130% (inactive).
For the compound `COc1cc2c(cc1OC)CN(CCc1ccc(NC(=O)c3cccc4c(=O)c5cccc(OC)c5[nH]c34)cc1)CC2`, the HSV-1 infection is 135% (inactive).
As to `COC(=O)N[C@H](C(=O)N1CC2(CC2)C[C@H]1c1nc(-c2ccc3c(c2)C(F)(F)c2cc(-c4ccc5[nH]c([C@@H]6[C@H]7CC[C@H](C7)N6C(=O)[C@@H](NC(=O)OC)C(C)C)nc5c4)ccc2-3)c[nH]1)C(C)C` [Ledipasvir (GS5885)], the HSV-1 infection is 105% (inactive).
The figure for `CCCCC[C@](C)(O)/C=C/[C@@H]1[C@@H](C/C=C\CCCC(=O)O)[C@@H](O)C[C@H]1O` [Carboprost] is 117% (inactive); for `Nc1ncn([C@H]2C[C@H](O)[C@@H](CO)O2)c(=O)n1` [Decitabine] it is 7.64% (active); for `Nc1nc(Cl)nc2c1ncn2[C@H]1C[C@H](O)[C@@H](CO)O1` [Cladribine] it is 22.3% (inactive).
On to `Nc1ncn([C@@H]2O[C@H](CO)[C@@H](O)[C@H]2O)c(=O)n1` [Azacitidine], for which the HSV-1 infection is 5.54% (active).
The result for `NC(=O)c1ncn([C@@H]2O[C@H](CO)[C@@H](O)[C@H]2O)c1O` [Mizoribine] reads 89.7% (inactive).
Regarding `Nc1ccn([C@H]2CC[C@@H](CO)O2)c(=O)n1` [Zalcitabine], the HSV-1 infection was 98.8% (inactive).
Turning to `NC(=O)c1ncn([C@@H]2O[C@H](CO)[C@@H](O)[C@H]2O)c1N` [AICAR (Acadesine)], the HSV-1 infection was 67.6% (inactive).
The result for `CC#CC(=O)N1CCC[C@H]1c1nc(-c2ccc(C(=O)Nc3ccccn3)cc2)c2c(N)nccn12` [Acalabrutinib (ACP-196)] reads 98.3% (inactive); that for `CNC(=O)CN(CCN(CCN(CC(=O)[O-])CC(=O)NC)CC(=O)[O-])CC(=O)[O-].O.[Gd+3]` [Gadodiamide Hydrate], 108% (inactive).
The figure for `COc1ccc(C[C@@H](C)NC[C@H](O)c2ccc(O)c(NC=O)c2)cc1` [Arformoterol Tartrate] is 112% (inactive); for `Cn1cnc2c(F)c(Nc3ccc(Br)cc3Cl)c(C(=O)NOCCO)cc21` [Selumetinib (AZD6244)] it is 52.5% (inactive).
The result for `CNCc1cc(-c2ccccc2F)n(S(=O)(=O)c2cccnc2)c1` [Vonoprazan Fumarate (TAK-438)] reads 95.8% (inactive); that for `CCCNS(=O)(=O)Nc1ncnc(OCCOc2ncc(Br)cn2)c1-c1ccc(Br)cc1` [Macitentan], 93.1% (inactive).
On to `C[C@@H](O)[C@H]1C(=O)N2C(C(=O)OCOC(=O)C(C)(C)C)=C(SC3CN(C4=NCCS4)C3)[C@H](C)[C@H]12` [Tebipenem Pivoxil], for which the HSV-1 infection is 92.2% (inactive).
The figure for `CC1CCC(C(C)C)C(O)C1` (single isomer, unassigned; (-)) [(-)-Menthol] is 99.1% (inactive); for `Nc1nc2c(ncn2COC(CO)CO)c(=O)[nH]1` [Ganciclovir] it is 2.93% (active).
The result for `C[C@H](Cn1cnc2c(N)ncnc21)OCP(=O)(O)O` [Tenofovir] reads 119% (inactive); that for `Nc1ccn(C[C@@H](CO)OCP(=O)(O)O)c(=O)n1` [Cidofovir], 45.8% (inactive).
The result for `Nc1nc2c(ncn2COCCO)c(=O)[nH]1` [Aciclovir] reads 3.03% (active); that for `CC(C)[C@H](N)C(=O)OCC(CO)OCn1cnc2c(=O)[nH]c(N)nc21` (stereo not given in full) [Valganciclovir HCl], 2.02% (active); that for `CC(C)[C@H](N)C(=O)OCCOCn1cnc2c(=O)nc(N)[nH]c21` [Valaciclovir HCl], 4.82% (active).
In the case of `O=c1[nH]cnc2c1ncn2[C@H]1CC[C@@H](CO)O1` [Didanosine], the HSV-1 infection was 112% (inactive).
The figure for `C=C1[C@H](CO)[C@@H](O)C[C@@H]1n1cnc2c(=O)[nH]c(N)nc21` [Entecavir Hydrate] is 12.1% (active); for `C=C1[C@H](CO)[C@@H](O)C[C@@H]1n1cnc2c(=O)[nH]c(N)nc21` [Entecavir] it is 7.02% (active); for `O=c1[nH]cnc2c1ncn2[C@@H]1O[C@H](CO)[C@@H](O)[C@H]1O` [Inosine] it is 82.6% (inactive).
Take `N/N=c1\[nH][nH]/c(=N\N)c2ccccc12` [Dihydralazine sulphate]: the HSV-1 infection was 123% (inactive).
The figure for `C1CNCCNCCNCCN1` [Cyclen] is 105% (inactive); for `C=C1CCN([C@H](C)[C@](O)(Cn2cncn2)c2ccc(F)cc2F)CC1` [Efinaconazole] it is 93.8% (inactive).
